Several values for one entry are separate records, joined by “and”; a condition that tells them apart may be missing. Equal entries are not always repeated. Activity calls are given as the source filed them.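 How the source made its calls, unless noted: active means thallium flux through the channel raised or lowered by more than 3 SD from vehicle-only wells, actives on both sides; inactive means the rest.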

Chain of NAD(+) hydrolase SARM1 (Homo sapiens) (Q6SZW1 whole entry, looked up): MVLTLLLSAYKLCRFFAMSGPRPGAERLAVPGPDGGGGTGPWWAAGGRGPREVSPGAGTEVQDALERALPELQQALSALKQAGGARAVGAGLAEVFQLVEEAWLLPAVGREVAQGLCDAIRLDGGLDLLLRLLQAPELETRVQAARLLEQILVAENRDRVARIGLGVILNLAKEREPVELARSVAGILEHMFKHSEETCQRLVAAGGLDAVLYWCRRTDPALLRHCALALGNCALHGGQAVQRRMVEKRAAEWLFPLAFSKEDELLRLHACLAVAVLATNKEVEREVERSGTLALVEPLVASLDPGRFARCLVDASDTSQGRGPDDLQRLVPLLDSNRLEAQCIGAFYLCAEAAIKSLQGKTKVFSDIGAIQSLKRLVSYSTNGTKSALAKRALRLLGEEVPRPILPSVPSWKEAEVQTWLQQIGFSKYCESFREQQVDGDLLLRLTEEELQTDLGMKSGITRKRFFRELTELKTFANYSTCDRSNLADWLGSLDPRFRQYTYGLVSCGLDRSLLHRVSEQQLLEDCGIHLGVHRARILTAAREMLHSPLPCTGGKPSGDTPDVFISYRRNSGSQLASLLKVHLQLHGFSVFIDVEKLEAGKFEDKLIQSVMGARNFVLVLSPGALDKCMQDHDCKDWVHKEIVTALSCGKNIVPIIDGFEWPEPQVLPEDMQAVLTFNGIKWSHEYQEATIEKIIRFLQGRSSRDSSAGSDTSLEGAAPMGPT

System in the first assay: not listed separately
Kind of assay: MELAS cybrid and Rieske KO viability enhancers – cell-based, MELAS cybrids, Rieske KO mouse fibroblasts, CellTiter-Glo, primary screen (AID 1508586;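 active means mean z-score across replicates of 1.96 or higher in either the MELAS or the Rieske mutant cell line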;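 further: z relative to plate mean and SD of compound and empty wells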). The following applies: MELAS cybrid survival, low glucose, CellTiter-Glo 48 h; stronger effect = higher value. On the technique in general: In ATP-based viability assays light output follows the ATP content of the culture.
On to `CC(=O)O[C@@]12CO[C@@H]1C[C@H](O)[C@@]1(C)C(=O)[C@H](O)C3=C(C)[C@@H](OC(=O)[C@H](O)[C@@H](NC(=O)OC(C)(C)C)c4ccccc4)C[C@](O)([C@@H](OC(=O)c4ccccc4)[C@H]21)C3(C)C`, for which the z-score was -2.05 (inactive).
For the compound `COCCCCC(=NOCCN)c1ccc(C(F)(F)F)cc1`, the z-score is 0.785 (inactive) and -0.408 (inactive).
On the same count and under the same terms, the value for `CCN(CC)CCOc1ccc(C(=C(Cl)c2ccccc2)c2ccccc2)cc1` was -0.453 (inactive).

Still in this assay, the particulars now being: Rieske KO mouse fibroblast survival, low glucose, CellTiter-Glo 72 h.
Take `CC(=O)O[C@@]12CO[C@@H]1C[C@H](O)[C@@]1(C)C(=O)[C@H](O)C3=C(C)[C@@H](OC(=O)[C@H](O)[C@@H](NC(=O)OC(C)(C)C)c4ccccc4)C[C@](O)([C@@H](OC(=O)c4ccccc4)[C@H]21)C3(C)C`: the z-score worked out at 0.54.
Still for that read-out and setting: the result for `COCCCCC(=NOCCN)c1ccc(C(F)(F)F)cc1` reads 0.468 and -0.05; that for `CCN(CC)CCOc1ccc(C(=C(Cl)c2ccccc2)c2ccccc2)cc1`, -0.778.

Another assay concerns the target NAD(+) hydrolase SARM1 (Homo sapiens) (UniProt Q6SZW1). Kind of assay: blocking NAD cleavage by SARM1 SAM-TIR – cell lysate, NAD-Glo luminescence (AID 1508614;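 active means compound whose remaining NAD level is above about 45 nM, limit read from the data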). The following applies: SAM-TIR HEK293T lysate NADase, at 1 µM, stronger effect = higher value.
In the case of `C[C@]12C=CC(=O)C=C1CC[C@@H]1[C@@H]2[C@@H](O)C[C@@]2(C)[C@H]1CC[C@]2(O)C(=O)COC(=O)CCC(=O)O`, the remaining NAD is 10 nM (inactive).
On to `CO[C@H]1O[C@@H]2O[C@@]3(C)CC[C@H]4[C@H](C)CC[C@@H]([C@H]1C)[C@@]24OO3`, for which the remaining NAD was 10 nM (inactive).
Consider `CCN(CC)CCOc1ccc(C(=C(Cl)c2ccccc2)c2ccccc2)cc1`, for which the remaining NAD was 10 nM (inactive).

System in a further assay: not listed separately
As to the kind of experiment: galactose survival enhancers in mitochondrial complex I cybrids – cell-based, galactose medium, ATP luminescence, primary screen (AID 1645843;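 active means z-score of at least 1.8 in each of two replicates, scored against plate mean and spread of sample wells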;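 further: positive z means more ATP and so rescue of galactose-driven cybrid death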). The following applies: complex I mutant cybrid cells, 72 h, stronger effect = higher value.
Take `O=C1N=C(O)CN1N=Cc1ccc(-c2ccc([N+](=O)[O-])cc2)o1`: the z-score is -0.1 (inactive).
In the case of `CC1c2cccc(O)c2C(O)=C2C(=O)[C@]3(O)C(O)=C(C(N)=O)C(=O)[C@@H](N(C)C)[C@@H]3C[C@@H]21` (stereo partly specified), the z-score is -0.345 (inactive).
Same read-out and setting: the value for `C[C@H]1O[C@@H](O[C@H]2[C@@H](O)C[C@H](O[C@H]3[C@@H](O)C[C@H](O[C@H]4CC[C@@]5(C)[C@H](CC[C@@H]6[C@@H]5C[C@@H](O)[C@]5(C)C(C7=CC(=O)OC7)CC[C@]65O)C4)O[C@@H]3C)O[C@@H]2C)C[C@H](O)[C@@H]1O` (stereo partly specified) was -0.815 (inactive); that for `CON=C(C(=O)N[C@@H]1C(=O)N2C(C(=O)O)=C(COC(N)=O)CS[C@H]12)c1ccco1` was -0.2 (inactive); that for `Cc1cc(=O)oc2cc(NC(=O)C3CCC(=O)N3)ccc12` (stereo unspecified) was -0.335 (inactive).
As for `CN1CCN2c3ncccc3Cc3ccccc3[C@@H]2C1`, the z-score was 0.765 (inactive).
On the same count and under the same terms, the result for `CN(C)S(=O)(=O)c1ccc2c(c1)/C(=C\CCN1CCNCC1)c1ccccc1S2` reads -0.06 (inactive); that for `CCC(=O)NS(=O)(=O)c1ccc(-c2c(-c3ccccc3)noc2C)cc1`, 0.78 (inactive); that for `CN(C)CC/C=C1/c2ccccc2COc2ccccc21`, -0.705 (inactive).
The same measure, in the same setting: the value for `CC(=O)NCCCCCCNC(C)=O` was 0.325 (inactive); that for `COCCCCC(=NOCCN)c1ccc(C(F)(F)F)cc1` was -0.79 (inactive) and -1.17 (inactive); that for `CCN(CC)CCOc1ccc(C(=C(Cl)c2ccccc2)c2ccccc2)cc1` was -1.52 (inactive).
Still for that read-out and setting: the result for `CO[C@H]1/C=C/O[C@@]2(C)Oc3c(C)c(O)c4c(O)c(c(C=NN5CCN(C6CCCC6)CC5)c(O)c4c3C2=O)NC(=O)/C(C)=C\C=C\[C@H](C)[C@H](O)[C@@H](C)[C@@H](O)[C@@H](C)[C@H](OC(C)=O)[C@@H]1C` reads -1.41 (inactive).
Regarding `O=C1CN(N=Cc2ccc([N+](=O)[O-])o2)C(=O)N1`, the z-score was -1.36 (inactive).
Still for that read-out and setting: the value for `COc1cc(N)c(Cl)cc1C(=O)N[C@@H]1CCN(CCCOc2ccc(F)cc2)C[C@@H]1OC` was -0.47 (inactive).

The next assay deals with F380Y. As to the kind of experiment: BK channel mutant inhibitors and activators – cell-based, U2OS BacMam, thallium flux, beta subunits, selectivity assay, profiling panel (AID 1259406).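 Further: initial slope of Thallos dye fluorescence rise after thallium is added; log ratio against the mean of 0.3% DMSO vehicle wells on the same plate.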 Conditions: U2OS BacMam BK variants, at 30 µM.
In the case of `O=C1N=C(O)CN1N=Cc1ccc(-c2ccc([N+](=O)[O-])cc2)o1`, the log fold change Tl+ flux was 0.0284 (inactive).
With `CC(=O)O[C@@]12CO[C@@H]1C[C@H](O)[C@@]1(C)C(=O)[C@H](O)C3=C(C)[C@@H](OC(=O)[C@H](O)[C@@H](NC(=O)OC(C)(C)C)c4ccccc4)C[C@](O)([C@@H](OC(=O)c4ccccc4)[C@H]21)C3(C)C`, the log fold change Tl+ flux was -0.0323 (inactive).
Consider `CC1c2cccc(O)c2C(O)=C2C(=O)[C@]3(O)C(O)=C(C(N)=O)C(=O)[C@@H](N(C)C)[C@@H]3C[C@@H]21` (stereo partly specified), for which the log fold change Tl+ flux was -0.00643 (inactive).
On the same count and under the same terms, the result for `CO[C@H]1C=CO[C@@]2(C)Oc3c(C)c(O)c4c(O)c(c(C=NN5CCN(C6CCCC6)CC5)c(O)c4c3C2=O)NC(=O)C(C)=CC=C[C@H](C)[C@H](O)[C@@H](C)[C@@H](O)[C@@H](C)[C@H](OC(C)=O)[C@@H]1C` reads 0.118 (active).
Same read-out and setting: the result for `C=CC1=C(C(=O)O)N2C(=O)[C@@H](NC(=O)C(=NO)c3csc(N)n3)[C@H]2SC1` reads 0.0518 (inactive).
The same measure, in the same setting: the value for `C[C@H]1O[C@@H](O[C@H]2[C@@H](O)C[C@H](O[C@H]3[C@@H](O)C[C@H](O[C@H]4CC[C@@]5(C)[C@H](CC[C@@H]6[C@@H]5C[C@@H](O)[C@]5(C)C(C7=CC(=O)OC7)CC[C@]65O)C4)O[C@@H]3C)O[C@@H]2C)C[C@H](O)[C@@H]1O` (stereo partly specified) was -0.0279 (inactive); that for `CON=C(C(=O)N[C@@H]1C(=O)N2C(C(=O)O)=C(COC(N)=O)CS[C@H]12)c1ccco1` was 0.0216 (inactive); that for `Cc1cc(=O)oc2cc(NC(=O)C3CCC(=O)N3)ccc12` (stereo unspecified) was -0.00455 (inactive).
In the case of `N[C@@H](C(=O)N[C@@H]1C(=O)N2C(C(=O)O)=C(CSc3cn[nH]n3)CS[C@H]12)c1ccc(O)cc1` (tested in a mixture with another compound), the log fold change Tl+ flux was 0.0279 (inactive).
Still for that read-out and setting: the value for `CN1CCN2c3ncccc3Cc3ccccc3[C@@H]2C1` was 0.081 (inactive); that for `C=CC[C@@H]1C=C(C)C[C@H](C)C[C@H](OC)[C@H]2O[C@@](O)(C(=O)C(=O)N3CCCC[C@H]3C(=O)O[C@H](/C(C)=C/[C@@H]3CC[C@@H](O)[C@H](OC)C3)[C@H](C)[C@@H](O)CC1=O)[C@H](C)C[C@@H]2OC` was -0.344 (active); that for `CO[C@H]1C=CO[C@@]2(C)Oc3c(C)c(O)c4c(O)c(c5c(c4c3C2=O)NC2(CCN(CC(C)C)CC2)N=5)=NC(=O)C(C)=CC=C[C@H](C)[C@H](O)[C@@H](C)[C@@H](O)[C@@H](C)[C@H](OC(C)=O)[C@@H]1C` was 0.00735 (inactive).
The same measure, in the same setting: the result for `CN(C)S(=O)(=O)c1ccc2c(c1)/C(=C\CCN1CCNCC1)c1ccccc1S2` reads -0.0239 (inactive); that for `CCC(=O)NS(=O)(=O)c1ccc(-c2c(-c3ccccc3)noc2C)cc1`, 0.0552 (inactive).
Still for that read-out and setting: the value for `C[C@]12C=CC(=O)C=C1CC[C@@H]1[C@@H]2[C@@H](O)C[C@@]2(C)[C@H]1CC[C@]2(O)C(=O)COC(=O)CCC(=O)O` was -0.0223 (inactive).
As for `CN(C)CC/C=C1/c2ccccc2COc2ccccc21`, the log fold change Tl+ flux is 0.124 (active).
For `CC(=O)NCCCCCCNC(C)=O`, the log fold change Tl+ flux was 0.015 (inactive).
The same measure, in the same setting: the value for `CO[C@H]1C=CO[C@@]2(C)Oc3c(C)c(O)c4c(O)c(c5c(nc6cc(C)ccn65)c4c3C2=O)NC(=O)C(C)=CC=C[C@H](C)[C@H](O)[C@@H](C)[C@@H](O)[C@@H](C)[C@H](OC(C)=O)[C@@H]1C` was -0.487 (active); that for `CO[C@H]1O[C@@H]2O[C@@]3(C)CC[C@H]4[C@H](C)CC[C@@H]([C@H]1C)[C@@]24OO3` was -0.0298 (inactive).
On to `CC(C)CC(NC(=O)C(COC(C)(C)C)NC(=O)C(Cc1ccc(O)cc1)NC(=O)C(CO)NC(=O)C(Cc1c[nH]c2ccccc12)NC(=O)C(Cc1cnc[nH]1)NC(=O)C1CCC(=O)N1)C(=O)N[C@@H](CCCN=C(N)N)C(=O)N1CCCC1C(=O)NNC(N)=O` (stereo partly specified), for which the log fold change Tl+ flux was -0.0277 (inactive).
`COCCCCC(=NOCCN)c1ccc(C(F)(F)F)cc1`: the log fold change Tl+ flux was -0.0607 (inactive).
Regarding `CCN(CC)CCOc1ccc(C(=C(Cl)c2ccccc2)c2ccccc2)cc1`, the log fold change Tl+ flux was 0.00267 (inactive).
Turning to `CO[C@H]1/C=C/O[C@@]2(C)Oc3c(C)c(O)c4c(O)c(c(C=NN5CCN(C6CCCC6)CC5)c(O)c4c3C2=O)NC(=O)/C(C)=C\C=C\[C@H](C)[C@H](O)[C@@H](C)[C@@H](O)[C@@H](C)[C@H](OC(C)=O)[C@@H]1C`, the log fold change Tl+ flux was 0.0494 (inactive).
On the same count and under the same terms, the value for `O=C1CN(N=Cc2ccc([N+](=O)[O-])o2)C(=O)N1` was -0.0264 (inactive); that for `C=CC1=C(C(=O)O)N2C(=O)[C@@H](NC(=O)C(=NOCC(=O)O)c3csc(N)n3)[C@H]2SC1` was 0.0111 (inactive).
For `COc1cc(N)c(Cl)cc1C(=O)N[C@@H]1CCN(CCCOc2ccc(F)cc2)C[C@@H]1OC`, the log fold change Tl+ flux is 0.00662 (inactive).
For the compound `COCC1=C(C(=O)OC(C)OC(=O)OC(C)C)N2C(=O)[C@@H](NC(=O)C(=NOC)c3csc(N)n3)[C@H]2SC1` (stereo partly specified), the log fold change Tl+ flux is 0.0206 (inactive).

Source of the values: PubChem BioAssay.
